Reference: PubChem BioAssay (EPA / NIEHS)
Records with an inconclusive call do not appear. Active and inactive are the calls of the source. How the source made its calls, unless noted: active means hit-call score of the fitted dose curve at least 0.9, where 1 is the maximum; inactive means score below 0.9.

Experiments:
[1] = CCTE_Harrill_HTTr_Viability_MCF7: CCTE's 6-hour Cell Viability Assessment for the High-Throughput Transcriptomics (HTTr) Platform, in MCF-7 cells cultured in DMEM + 10% fetal bovine serum, Harrill Lab (AID 2284010)
How it was run: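 MCF-7 cells in DMEM + 10% FBS, 384-well, exposed 6 h to an eight-point dilution series. Membrane integrity scored by high-content imaging of propidium iodide exclusion; bidirectional fit versus DMSO.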

[2] = CCTE_Harrill_HTTr_Apoptosis_MCF7: CCTE's 6-hour Apoptosis Assessment for the High-Throughput Transcriptomics (HTTr) Platform, in MCF-7 cells cultured in DMEM + 10% fetal bovine serum, Harrill Lab (AID 2284011)
How it was run: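 Apoptosis in MCF-7 cells grown in DMEM with 10% fetal bovine serum was scored after a six hour exposure by high content imaging of caspase-3/7 activation (CellEvent Caspase 3/7 Green), with DMSO serving as negative control and baseline.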

[3] = CCTE_Shafer_MEA_dev_firing_rate_mean: CCTE's Neural Network Formation Assay for Mean Firing Rate, Shafer Lab (AID 2284031);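 further: curve fitted for loss of firing so AC50 reflects decreased mean firing rate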
How it was run: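 Primary rat cortical neurons on 48-well MEA plates, exposed from plating day 0 with dosing renewed on DIV 5 and 9. Mean well firing rate over active electrodes, recorded days 5, 7, 9, 12, summarised as trapezoidal AUC.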

[4] = CCTE_Shafer_MEA_dev_per_burst_spike_percent: CCTE's Neural Network Formation Assay for Percent of Spikes in a Burst, Shafer Lab (AID 2284032);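 further: fitted as a decrease in burst spike percentage below DMSO baseline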
How it was run: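 Rat primary cortical neurons on 16-electrode MEA wells, dosed from plating day 0 for 12 days with renewal on DIV 5 and 9; spikes-in-bursts percentage averaged over bursting electrodes, collapsed as AUC across days 5, 7, 9, 12; loss direction versus DMSO.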

[5] = CCTE_Shafer_MEA_dev_active_electrodes_number: CCTE's Neural Network Formation Assay for Number of Active Electrodes, Shafer Lab (AID 2284040; active means hit-call score of the fitted dose curve at least 0.9, where 1 is the maximum;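 further: potency for loss of active electrodes versus DMSO so lower counts are hits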)
How it was run: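 Primary rat cortical neurons on 16-electrode MEA wells, exposed from day 0 through day 12 with compound renewed at DIV 5 and 9 feeds. Active electrodes (mean firing ≥5 spikes/min) counted at DIV 5, 7, 9, 12; trapezoidal AUC across days, loss-of-signal versus DMSO.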

[6] = CCTE_Shafer_MEA_dev_burst_rate: CCTE's Neural Network Formation Assay for Burst Rate, Shafer Lab (AID 2284042);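 further: potency for loss of burst rate below DMSO control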
How it was run: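 Primary rat cortical neurons on PEI-coated 48-well MEA plates (laminin added with cells at plating) (16 electrodes/well), exposed from plating to day 12, dosing renewed at DIV 5 and 9. Burst rate averaged over active electrodes, recorded DIV 5, 7, 9, 12, summarized as AUC; loss versus DMSO.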

[7] = CCTE_Shafer_MEA_dev_bursting_electrodes_number: CCTE's Neural Network Formation Assay for Number of Bursting Electrodes, Shafer Lab (AID 2284043; active means hit-call score of the fitted dose curve at least 0.9, where 1 is the maximum;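 further: potency is for loss of bursting electrodes relative to DMSO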)
How it was run: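 Primary rat cortical neurons plated on 16-electrode MEA wells, exposed from day 0 with compound renewed at DIV 5 and 9. Electrodes bursting ≥1 burst per 2 min counted on days 5, 7, 9 and 12; trapezoidal AUC across days, fitted for loss versus DMSO.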

[8] = CCTE_Shafer_MEA_dev_per_burst_interspike_interval: CCTE's Neural Network Formation Assay for Burst Interspike Interval, Shafer Lab (AID 2284044);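 further: mean spike spacing inside bursts as AUC over recordings on days 5 7 9 12; potency for a decrease of within-burst interspike interval below DMSO level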
How it was run: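 Spontaneous activity of maturing rat cortical networks is recorded on DIV 5, 7, 9 and 12 under chronic compound exposure beginning at plating. Endpoint: burst interspike interval well-mean, collapsed into trapezoidal AUC and fitted in the negative direction relative to DMSO.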

[9] = CCTE_Shafer_MEA_dev_burst_duration_mean: CCTE's Neural Network Formation Assay for Mean Burst Duration, Shafer Lab (AID 2284045);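 further: curve fitted for loss meaning shorter burst duration than DMSO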
How it was run: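 Primary rat cortical neurons on 48-well 16-electrode MEA plates, exposed from day 0 with renewal at DIV 5 and 9; spontaneous activity recorded on days 5, 7, 9, 12. Well-mean burst duration across bursting electrodes, collapsed as trapezoidal AUC; DMSO baseline.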

[10] = CCTE_Shafer_MEA_dev_interburst_interval_mean: CCTE's Neural Network Formation Assay for Mean Interburst Interval, Shafer Lab (AID 2284046);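 further: well-mean interburst interval of bursting electrodes as AUC over four recording days; curve fitted for decrease in interburst interval relative to DMSO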
How it was run: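 Recordings on days 5, 7, 9 and 12 give well-mean interburst interval across actively bursting electrodes, summarized as area under the curve. Cultures: rat cortical neurons, continuous exposure from day 0, compound renewed at feeds; decrease analyzed versus DMSO.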

[11] = CCTE_Shafer_MEA_dev_inter_network_spike_interval_mean: CCTE's Neural Network Formation Assay for Mean Inter-network Spike Interval, Shafer Lab (AID 2284047)
How it was run: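 Primary rat cortical neurons on 16-electrode MEA wells, exposed from plating day 0 through DIV 12, compound renewed at DIV 5 and 9 media changes. Mean interval between network-spike peaks recorded DIV 5, 7, 9, 12; collapsed as trapezoidal AUC, fitted downward versus DMSO.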

[12] = CCTE_Shafer_MEA_dev_network_spike_number: CCTE's Neural Network Formation Assay for Number of Network Spikes, Shafer Lab (AID 2284048);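 further: fit as a loss of signal meaning fewer network spikes than DMSO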
How it was run: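 Primary rat cortical neurons on PEI/laminin 48-well MEA plates, dosed from plating day 0 for 12 days, renewed at DIV 5 and 9. Network spike counts recorded DIV 5, 7, 9, 12, collapsed as trapezoidal AUC; DMSO baseline.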

[13] = CCTE_Shafer_MEA_dev_network_spike_peak: CCTE's Neural Network Formation Assay for Mean Number of Electrodes in Network Spike, Shafer Lab (AID 2284049);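 further: fitted for loss of signal meaning fewer electrodes in network spikes than DMSO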
How it was run: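 Network-spike peak electrode count from recordings on days 5, 7, 9 and 12 was combined as trapezoidal area under the curve. Rat cortical cultures were treated continuously from plating, with compound renewed at each feed (DIV 5, 9); fits versus DMSO.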

[14] = CCTE_Shafer_MEA_dev_spike_duration_mean: CCTE's Neural Network Formation Assay for Mean Spike Duration, Shafer Lab (AID 2284051);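 further: mean network spike duration pooled as area under curve over DIV 5 to 12 recordings; potency for a decrease in mean network spike duration versus DMSO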
How it was run: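 Primary rat cortical neurons on 16-electrode MEA wells (PEI-coated, laminin in plating drop), exposed from plating through DIV 12 with compound renewed at DIV 5 and 9. Mean network-spike duration recorded DIV 5, 7, 9, 12; trapezoidal AUC across days, DMSO baseline.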

[15] = CCTE_Shafer_MEA_dev_per_network_spike_spike_number_mean: CCTE's Neural Network Formation Assay for Mean Number of Spikes in a Network Spike, Shafer Lab (AID 2284053);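 further: fitted as decrease in spikes per network spike relative to DMSO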
How it was run: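 Primary rat cortical neurons on 48-well, 16-electrode MEA plates were exposed from plating to DIV 12, with dosing renewed on DIV 5 and 9. Spikes per network spike (0.05 s peak window) were recorded on DIV 5, 7, 9 and 12 and collapsed as trapezoidal AUC versus DMSO.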

[16] = CCTE_Shafer_MEA_dev_per_network_spike_spike_percent: CCTE's Neural Network Formation Assay for Percent of Spikes in a Network Spike, Shafer Lab (AID 2284054)
How it was run: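 Rat primary cortical neurons were grown on 48-well MEA plates (16 electrodes/well), exposed from plating day 0 through day 12, with treatment renewed on DIV 5 and 9. Percent of spikes within 0.05 s network-spike peaks was measured, summarised as AUC across days 5, 7, 9, 12.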

[17] = CCTE_Shafer_MEA_dev_LDH: CCTE's Lactate Dehydrogenase Assay for Cytotoxicity in the Neural Network Formation Assay, Shafer Lab (AID 2284068; active means hit-call score of the fitted dose curve at least 0.9, where 1 is the maximum;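 further: exposure for twelve days from plating with re-dosing on DIV 5 and 9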)
How it was run: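 Primary rat cortical neurons were plated on PEI/laminin MEA plates and exposed from day 0 for twelve days, with compound renewed at DIV 5 and 9. Cytotoxicity was determined by spectrophotometric LDH assay relative to DMSO.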

[18] = CCTE_Shafer_MEA_dev_AB: CCTE's Alamar Blue Assay for Cytotoxicity in the Neural Network Formation Assay, Shafer Lab (AID 2284083; active means hit-call score of the fitted dose curve at least 0.9, where 1 is the maximum;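 further: twelve days of exposure from plating with re-dosing on DIV 5 and 9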)
How it was run: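 Primary rat cortical neurons on PEI-coated 48-well MEA plates, 1.5 x 10^5 cells/well in laminin drop; compound exposure from day 0 of plating for twelve days, renewed at medium changes on DIV 5 and 9. Viability read as resazurin reduction by fluorescence, relative to DMSO.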

[19] = CCTE_Shafer_MEA_dev_mutual_information_norm: CCTE's Neural Network Formation Assay for Mutual Information Normalization, Shafer Lab (AID 2284091);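 further: mutual information between electrodes summarised as area under curve across four recording days; potency is for a decrease in mutual information relative to DMSO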
How it was run: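 Primary rat cortical neurons on PEI-coated 48-well MEA plates, 1.5 x 10^5 cells/well, exposed from day 0 through day 12 with re-dosing at DIV 5 and 9. Mutual information between electrodes recorded days 5, 7, 9, 12; trapezoidal AUC, loss-of-signal fit versus DMSO.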

[20] = UKN2_HCS_IMR90_neural_migration: University of Konstanz (UKN) Leist Lab Neural Crest Cell Migration Assay in human induced IMR90 Pluripotent Stem Cells (UKN2) (AID 2284204); details: actives raise or lower the signal
How it was run: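 iPSC-derived IMR90 neural crest cells seeded around stoppers on PLO/laminin/fibronectin; migration started in N2-S medium with EGF/FGF, compounds added after 24 h for 24 h. Migration into cell-free area imaged after calcein-AM/Hoechst staining; bidirectional fit versus DMSO.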

[21] = IUF_NPC1b_proliferation_BrdU_72hr: Leibniz Research Institute for Environmental Medicine (IUF) 72-hour Neural Progenitor Cell Bromodeoxyuridine (BrdU) Proliferation Assay (NPC1b) (AID 2284207)
How it was run: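 BrdU luminescence ELISA quantified DNA synthesis over the last 16 h of a 72 h exposure, fitted against DMSO. Primary hNPC spheres from gestational week 16-19 cortex grown with EGF/FGF at 37C, pH 7.2-7.6.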

[22] = IUF_NPC1a_proliferation_area_72hr: Leibniz Research Institute for Environmental Medicine (IUF) 72-hour Neural Progenitor Cell Proliferation Area Assay (NPC1a) (AID 2284208)
How it was run: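 Measured in 3D suspension: each well held one primary hNPC sphere grown with EGF and FGF at pH 7.2-7.6. Compound stayed on for 72 h, then area was imaged; spheres lacking growth factors defined reduced proliferation.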

[23] = IUF_NPC1_viability_72hr: Viability Assessment at 72 hours in the Leibniz Research Institute for Environmental Medicine (IUF) Neural Progenitor Cell Proliferation Assay (NPC1) (AID 2284209)
How it was run: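 Single spheres (0.25-0.35 mm) of human fetal cortex-derived neural progenitor cells were grown in proliferation medium with EGF and FGF at 37C and 5% CO2. They were exposed for 72 h without renewal, and viability was read by alamar blue resorufin fluorescence.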

[24] = CCTE_Mundy_HCI_Cortical_Synap_Neur_Matur_NeuriteSpotCountPerNeuriteLength: CCTE's Synaptogenesis and Neurite Maturation Assay in rat cortical cells for Neurite Spot Count per Neurite Length, Mundy Lab (AID 2284210)
How it was run: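 Rat primary cortical cultures, AraC added at DIV 5 to suppress glia; chemical exposure from DIV 7 to DIV 12. Fixed cells stained for MAP2 and synaptophysin plus Hoechst; synaptophysin puncta per neurite length quantified by high-content imaging, relative to DMSO.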

[25] = CCTE_Mundy_HCI_Cortical_Synap_Neur_Matur_BPCount: CCTE's Synaptogenesis and Neurite Maturation Assay in rat cortical cells for Branch Point Count, Mundy Lab (AID 2284211)
How it was run: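 Rat primary cortical cultures, AraC added DIV 5; chemicals dosed DIV 7 through DIV 12. Fixed cells stained for MAP2, synaptophysin and Hoechst; neurite branch points counted by automated high-content imaging, fitted relative to DMSO.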

Measured: AC50

CC(CNC(=S)[S-])NC(=S)[S-].[Zn+2] (stereo not given)
inactive: [1] | [2] | [11] | [20] | [22] | [23] | [24]
active: [3] 6.97 µM | [4] 17.4 µM | [5] 16.8 µM | [6] 9.92 µM | [7] 15 µM | [8] 26.2 µM | [9] 9.67 µM | [10] 50 µM | [12] 8.44 µM | [13] 20.9 µM | [14] 8.64 µM | [15] 24.7 µM | [16] 91.5 µM | [17] 39.4 µM | [18] 32.2 µM | [19] 4.05 µM | [21] 50 µM | [25] 50 µM
